# From PubChem
# Compounds with a hit are over-represented: about 4.7% of the library has one in this group of screens.
# PfHsp90 set2: growth inhibition of yeast expressing Plasmodium Hsp90. inhibition, % at 9.4 µM. S. cerevisiae expressing PfHsp90, BacTiter-Glo ATP, 48 h; yeast lacking PDR1 and PDR3 efflux regulators. 310,000 tested, 0.32% active;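 active means every replicate shows inhibition above about 80%, whatever the replicate mean, limit read from the data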;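 further: 0% = DMSO neutral controls and 100% = 20 µM radicicol positive controls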
# SKKanGAS inh: blocks kanamycin growth of S. pyogenes SKKanGAS strain. BacTiter-Glo, 6 h. inhibition, % at 7.5 µM. 300,000 tested, 1.3% active. AID 1662;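 active means mean replicate score, as percent of positive control median, at least 50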;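 further: strain carries kanamycin resistance gene driven by streptokinase promoter and grows in 40 µg/ml kanamycin; loss of luminescence reflects streptokinase promoter inhibition or plain growth inhibition; 0% = median of DMSO wells and 100% = positive control at its reference dose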
# TIM10 inh: growth inhibitors of TIM10 yeast strain; 330,000 tested, 1.4% active; S. cerevisiae TIM10 strain growth, BacTiter-Glo luminescence, 24 h; inhibition, % at 10 µM; AID 463195;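 active means inhibition of 40% or more at the single tested concentration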;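 further: wild-type TIM10 isogenic control strain grown at permissive 25 °C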
# tim10-1 inh: tim10-1 yeast growth inhibition | AID 463190 | 330,000 tested, 2.2% active | S. cerevisiae tim10-1 ts strain growth, BacTiter-Glo, 24 h | inhibition, % at 20 µM;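 active means inhibition of at least 40%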;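 further: mutant grown at 25 °C; 0% = DMSO wells with yeast and 100% = wells holding no yeast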
# EBI2 block: EBI2 (human) antagonism | P32249 | EBI2 beta-arrestin recruitment, luminescence, 7a,25-OHC stimulated | inhibition, % at 5 µM | 360,000 tested, 0.81% active; in the data active means inhibition above about 38%;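 further: enzyme fragment complementation signal reports receptor beta-arrestin coupling in cells; 0% = agonist plus DMSO wells and 100% = wells without agonist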
# Target sequence (P32249 whole entry, looked up, the tested form may be a part): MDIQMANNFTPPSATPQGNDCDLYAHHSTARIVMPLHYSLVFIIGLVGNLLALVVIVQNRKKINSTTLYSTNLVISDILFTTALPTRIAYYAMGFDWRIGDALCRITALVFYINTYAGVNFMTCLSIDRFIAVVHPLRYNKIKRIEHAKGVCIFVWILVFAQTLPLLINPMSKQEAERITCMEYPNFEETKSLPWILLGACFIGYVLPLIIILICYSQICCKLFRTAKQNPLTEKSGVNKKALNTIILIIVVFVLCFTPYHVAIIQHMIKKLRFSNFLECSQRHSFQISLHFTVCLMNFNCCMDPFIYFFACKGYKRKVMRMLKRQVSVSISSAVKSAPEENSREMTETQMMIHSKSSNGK
# tim23-1 inh: tim23-1 yeast growth inhibition. AID 463212. 330,000 tested, 1.3% active. inhibition, % at 20 µM. S. cerevisiae tim23-1 growth, BacTiter-Glo luminescence, 24 h;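 active means growth inhibition of the mutant yeast at or above 50%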;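 further: temperature-sensitive mutant grown at 25 °C; plate controls were DMSO-treated mutant yeast for no effect and medium wells lacking yeast for full effect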
# EBI2 antag conf: confirmation of human EBI2 receptor antagonists. shares compounds with EBI2 block. EBI2 beta-arrestin luminescence, 7a,25-OHC antagonism. inhibition, % at 5 µM. 2,400 tested, 29% active. AID 651997;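 active means inhibition of at least 50%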
# EBI2 agonist: counter-screen for EBI2 antagonists: EBI2 agonist activity; shares compounds with EBI2 block; 2,400 tested, under 10 active; EBI2-expressing cells, agonist mode, luminescence, 60 min; 0% vehicle, 100% 7α,25-dihydroxycholesterol control; AID 652000; activation, % at 5 µM;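 active means activation of at least 50%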
# bGal cs: inhibits E. coli beta-galactosidase, counter-screen for EBI2 antagonists | inhibition, % at 5 µM | purified beta-galactosidase, luminescent Galacton Star, 15 min | shares compounds with EBI2 block | 2,400 tested, 1% active;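 active means replicate-average signal at least 3 plate SD below neutral wells, shown as high inhibition, flagging enzyme-inhibiting false positives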;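 further: 0% = DMSO wells with enzyme and 100% = wells lacking enzyme; higher means stronger loss of beta-gal luminescence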
# * hit, by the source's call; u = inconclusive; x = no result given; ! = not active in a repeat.
SMILES,PfHsp90 set2,SKKanGAS inh,TIM10 inh,tim10-1 inh,EBI2 block,tim23-1 inh,EBI2 antag conf,EBI2 agonist,bGal cs
CCOc1ccc2nc(COC(=O)c3cccs3)c(C(=O)c3ccccc3)[n+]([O-])c2c1,2,-26,8,16,47*,10,24,0,7
CCCCNc1c(-c2ccc(-c3ccc(C(C)=O)cc3)c(OC)c2)nc2cc(C)ccn12,x,x,0,8,67*,22,52*,1,6
CCc1ccc(C(=O)C(C)OC(=O)c2nc3nc(C)cc(C)n3n2)cc1 (stereo not drawn),18,6,-2,-16,4,-13,x,x,x
Cc1ccc(CNC(=O)c2cc3c(s2)CN(Cc2ccccc2)C3)cc1,-15,-1,-13,12,66*,-7,35,1,6
CC(C)OCCCNC(=O)c1c(N)n(/N=C/c2ccccn2)c2nc3ccccc3nc12,-62,29,8,9,48*,8,21,0,-9
CC(=O)OC[C@H]1O[C@@H](Oc2cc(O)cc3oc(-c4ccc(O)cc4)cc(=O)c23)[C@H](O[C@@H]2O[C@@H](C)[C@H](O)[C@@H](O)[C@H]2O)[C@@H](O)[C@@H]1O,22,x,0,2,-4,0,x,x,x
COc1ccc(C(=O)c2sc(Nc3ccccc3)nc2N)cc1,6,16,3,1,21,13,x,x,x
Cc1ccc(S(=O)(=O)CCC(=O)Nc2nnc(-c3ccccc3S(C)(=O)=O)o2)cc1,-43,1,-5,4,1,-10,x,x,x
COc1cccc(CNc2ccc([N+](=O)[O-])cc2C)c1,2,5,-14,6,18,4,x,x,x
Cc1ccccc1C(=O)N1CCC2CC1c1cc(Cl)ccc12 (stereo not drawn),13,x,x,x,4,x,x,x,x
COc1ccc(CCNC(=O)Nc2nc(C(N)COCc3ccccc3)cs2)cc1OC (stereo not drawn),x,x,x,x,-5,x,x,x,x
Cc1ccc(S(=O)(=O)N2CCN(C(=O)c3cc(=O)c4ccccc4o3)CC2)cc1,21,1,5,29,46*,8,39,1,9
COc1ccc(C(NC(C)=O)c2nccc3cc(OC)c(OC)cc23)cc1OC (stereo not drawn),30,0,1,-9,-5,-4,x,x,x
COc1ccc(C(C)=O)cc1CSc1nc2ccccc2c(=O)n1-c1ccccc1C,-34,3,16,24,44*,33,23,1,7
O=C(COc1ccc(F)cc1)c1ccc2c(c1)CCCC2,2,15,4,4,47*,12,25,-2,-15
COCc1nnc(NC(=O)c2ccc(S(=O)(=O)N3CCCc4ccccc43)cc2)o1,9,21,3,12,1,12,x,x,x
C=C(C)C1Cc2c(C)nn(-c3cccc4ccccc34)c2C1 (stereo not drawn),-1,u,31,22,32*,21,41,-1,8
O=C(c1ccc(Cl)cc1)N1CCC(O)(CSc2ccc(Cl)cc2)CC1,-12,10,13,36,69*,41,57*,0,-3
OCCNc1nc(Nc2ccc(Cl)cc2)nc(N2CCCC2)n1,2,0,16,25,5,35,x,x,x
Cc1ccc(OCCN2C(=O)c3ccccc3C2=O)c([N+](=O)[O-])c1,-29,-1,5,24,62*,7,52*,0,7
N/C(=N\OC(=O)c1ccc(Br)o1)c1ccccn1,13,-4,26,29,-7,17,x,x,x
Fc1ccc(-[n+]2nc(Nc3ccccc3)sc2-c2c(Cl)cccc2Cl)cc1,3,-2,22,30,6,33,x,x,x
Cc1ccc2nc(NC(=O)C3CCN(S(=O)(=O)c4cccc5nsnc45)CC3)sc2c1,-17,31,30,10,36,-8,x,x,x
